Results filed as inconclusive are left out. Calls of active or inactive are those of the source. Calls come from the whole dose curve; as a rule, active = well fitted cell-killing curve with a large enough effect; inconclusive = small, poorly fitted or top-dose-only effect; inactive = flat fitted curve, though single readings scatter.
Experiment: qHTS of pediatric cancer cell lines to identify multiple opportunities for drug repurposing: Primary screen for RD cells (AID 1347104); note: nearly all actives have a fitted effect of over 55% in size
Details: RD rhabdomyosarcoma viability, CellTiter-Glo luminescence, 48 h; series mostly up to 46 µM; activity change, negative = cytotoxic: at the top concentration
Text: Drug repurposing or repositioning has been offered as a strategy for drug development in oncology programs. This approach has special potential for childhood cancers and other rare or orphan diseases, where the expected return on new drug development has been a disincentive to pharmaceuticals. […] In this project we exploit the poly-pharmacology of drugs to discover new indications via phenotypic screening of a panel of 19 well-characterized cell lines derived from solid tumors seen in children and adolescents. The goal is to identify approved drugs with previously unrecognized anticancer properties that has the potential to reveal new mechanisms and biological processes involved in carcinogenesis or drug resistance. We employed a titration-based paradigm (quantitative high-throughput screening or qHTS), where all compounds were tested at multiple concentrations for their effect on cell viability. Concentration-response curves (CRCs) were derived directly from the primary screen, and both potency and efficacy values were used to identify compounds with robust bioactivity profiles. We screened the NIH Chemical Genomics Center (NCGC) Pharmaceutical Collection (NPC) and Mechanism Interrogation Plate (MIPE) small molecule collections of approved and investigational compounds against these cell lines; and measured metabolically active cells after 48 hours of compound treatment as a proxy for cell viability. […] Assay Submitter: Nathalia J. Martinez, National Center for Advancing Translational Sciences, National Institutes of Health, Rockville, MD, USA; email: natalia.martinez@nih.gov Shen, M et al. Quantitative high-throughput phenotypic screening of pediatric cancer cell lines identifies multiple opportunities for drug repurposing. Oncotarget 2017 Dec 19;9(4):4758-4772. PMID 29435139.
The cells were obtained from University of North Carolina (UNC), Pediatric Preclinical Testing Program (PPT), and Coriell Institute (CI). qHTS cell viability assay: Cells were assayed in growth media at a density of 500-1,000 cells/well. Five microliters of cells were dispensed into 1,536-well, white, solid-bottom, TC-treated plates (Greiner Bio One) using a multidrop dispenser and incubated at 37 degrees C, 5% CO2, under a humidified atmosphere for 5 hours. Twenty-three nanoliters of compounds and controls (neutral control DMSO or positive control bortezomib at final concentration of 2.3 µM) were subsequently transferred by Kalypsys pintool. For primary screens, the MIPE collection was tested at 11-point dilutions (final concentrations range from 0.78 nM to 46 µM) and the NPC collection at 8-point dilutions (final concentrations range from 0.59 nM to 46 µM). Compounds tested in follow-up screens were assayed at 11-point dilutions. Cells were incubated for 48 hours, followed by addition of 3 µL of CellTiter-Glo (Promega). After a 15 min incubation at room temperature, samples were analyzed for luminescence intensity using a ViewLux High-throughput CCD imager equipped with clear filters.
In the case of `CC[C@H]1CN2CCc3cc(OC)c(OC)cc3[C@H]2C[C@@H]1C[C@@H]1NCCc2cc(OC)c(OC)cc21`, the Potency is reported as 469 nM (active). For `COc1ccc(CC2SC(=O)NC2=O)cc1C(=O)NCc1ccc(C(F)(F)F)cc1` (stereo not given), the “activity change, negative = cytotoxic” value was -22.8% (inactive). With `O=C(c1ccc(Nc2nccc(-c3cc4ccccc4s3)n2)cc1)N1CCC(N2CCCC2)CC1` the Potency was 10500 nM (active). In the case of `Cc1c(CN2CCN(S(C)(=O)=O)CC2)sc2c(N3CCOCC3)nc(-c3cnc(N)nc3)nc12`, the Potency is reported as 132 nM (active). In the case of `Nc1cccc(-c2cc3c(Oc4cccc(O)c4)ncnc3[nH]2)c1`, the Potency is reported as 9350 nM (active). For `C1Cc2[nH]nc(-c3nn[nH]n3)c2C1`, the “activity change, negative = cytotoxic” value was 7.61% (inactive). With `CCCNC(=O)Nc1ccc(Oc2ncnc3cc(OC)c(OC)cc23)cc1Cl` the “activity change, negative = cytotoxic” value was -9.5% (inactive). For `CCC1=C[C@@H]2CN(C1)Cc1c([nH]c3ccccc13)[C@@](C(=O)OC)(c1cc3c(cc1OC)N(C)[C@@H]1[C@@](O)(C(=O)OC)[C@H](OC(C)=O)[C@]4(CC)C=CCN5CC[C@]31[C@@H]54)C2`, the Potency was 18.7 nM (active). In the case of `CN1CCN(c2ccc3nc(-c4c(N)c5c(F)cccc5[nH]c4=O)[nH]c3c2)CC1`, the Potency is reported as 18700 nM (active). With `CC(C)Nc1cc(C(F)(F)F)cc2nc(NC(=O)c3cccnc3)nn12` the “activity change, negative = cytotoxic” value was -3.9% (inactive). In the case of `Cc1ccc(S(=O)(=O)Nc2cc(Cl)ccc2C(=O)Nc2nc(-c3ccccc3)cs2)cc1`, the Potency is reported as 10500 nM (active). With `Cc1cc(Nc2cc(NC(=O)c3c(Cl)cccc3Cl)ccn2)nc(N)n1` the Potency was 935 nM (active). For `Cc1cn2c(-c3cn[nH]c3)cnc2c(Nc2ccc(C(=O)N3CCNCC3)cc2F)n1`, the Potency was 16600 nM (active). With `COc1cccc(Nc2c(C(N)=O)cnc3c(C)cc(S(=O)(=O)c4cccc(C(=O)N(C)C)c4)cc23)c1` the “activity change, negative = cytotoxic” value was -1.93% [at 16.1 µM] (inactive). For `CN1CCN(Cc2ccc(NC(=O)Nc3ccc(Oc4cc(NC(=O)C5CC5)ncn4)cc3)cc2C(F)(F)F)CC1`, the Potency was 662 nM (active). With `CNC(=O)c1nn(C)c2c1C(C)(C)Cc1cnc(Nc3ccc(N4CCN(C)CC4)cc3)nc1-2` the Potency was 3720 nM (active). In the case of `COC(=O)[C@]12CCC(C)(C)C[C@@H]1[C@@H]1C(=O)C=C3[C@@]4(C)C=C(C#N)C(=O)C(C)(C)[C@@H]4CC[C@@]3(C)[C@]1(C)CC2`, the Potency is reported as 526 nM (active). With `c1ccc2c(CCNc3ccc(Nc4ccncc4)cc3)c[nH]c2c1` the Potency was 26400 nM (active). With `O=C(O)CCCc1c[nH]c2ccccc12` the “activity change, negative = cytotoxic” value was -10.7% (inactive). For `O=C(O)[C@H](Cc1c[nH]c2ccccc12)N1C(=O)c2ccccc2C1=O`, the “activity change, negative = cytotoxic” value was 12% [at 92.7 µM] (inactive). For `CC(C)CC(=O)Nc1n[nH]c2c1CN(C(=O)C1CCN(C)CC1)C2(C)C`, the Potency was 2350 nM (active). With `Cc1nc2ccc(CN(C)c3ccc(C(=O)N[C@@H](CCC(=O)O)C(=O)O)s3)cc2c(=O)[nH]1` the “activity change, negative = cytotoxic” value was -22.5% (inactive). With `CC(C)(C)OC(=O)Nc1ccc(-c2cc(C(=O)NCCCCCCC(=O)NO)no2)cc1` the Potency was 5260 nM (active). In the case of `Cc1ccc(CN2CCNCC2)cc1NC(=O)CNc1ccc(F)c(F)c1`, the “activity change, negative = cytotoxic” value is reported as -27.2% (inactive). In the case of `Cn1cc(-c2[nH]c3cc(NC(=O)[C@H](N)C4CCCCC4)cc4c3c2C=NNC4=O)cn1`, the Potency is reported as 14800 nM (active). With `CC(C)C[C@H](NC(=O)CNC(=O)c1cc(Cl)ccc1Cl)B(O)O` the Potency was 1320 nM (active). In the case of `COc1cc2c(cc1-c1c(C)noc1C)ncc1[nH]c(=O)n([C@H](C)c3ccccn3)c12`, the Potency is reported as 4690 nM (active). In the case of `Nc1ccc(S(=O)(=O)Nc2ncccn2)cc1`, the “activity change, negative = cytotoxic” value is reported as 17.7% (inactive). In the case of `CN(C)CCCN=c1c2ccccc2n(C)c2[nH]c(=O)n(C)c(=O)c12`, the Potency is reported as 13200 nM (active). In the case of `CN(C)CC=CC(=O)Nc1cc2c(Nc3ccc(F)c(Cl)c3)ncnc2cc1O[C@H]1CCOC1`, the Potency is reported as 5900 nM (active). For `CCN1CCN(Cc2ccc(-c3cc4c(N[C@H](C)c5ccccc5)ncnc4[nH]3)cc2)CC1`, the Potency was 7.4 nM (active). In the case of `CCN(CC)CCNC(=O)c1ccc2nc(-c3ccccc3)c(-c3ccc(CN4CCC(n5c(=O)[nH]c6ccccc65)CC4)cc3)nc2c1`, the Potency is reported as 3320 nM (active). With `CC=C1NC(=O)[C@H]2CSSCCC=C[C@H](CC(=O)N[C@H](C(C)C)C(=O)N2)OC(=O)[C@H](C(C)C)NC1=O` the Potency was 14.8 nM (active). With `Nc1nc(-c2nn(Cc3ccccc3F)c3ncccc23)nc(N)c1N1CCOCC1` the “activity change, negative = cytotoxic” value was -16.6% (inactive). In the case of `C=CC(=O)Nc1cc2c(Nc3ccc(F)c(Cl)c3)ncnc2cc1OCCCN1CCOCC1`, the Potency is reported as 18700 nM (active). With `CNC(=O)c1ccccc1Nc1nc(Nc2ccc(N3CCOCC3)cc2OC)ncc1Cl` the Potency was 469 nM (active). For `OCCCNc1cc(-c2ccnc(Nc3cccc(Cl)c3)n2)ccn1`, the Potency was 235 nM (active). In the case of `CC1COC2(CCN(c3nc(=O)c4cc(C(F)(F)F)cc([N+](=O)[O-])c4s3)CC2)O1` (stereo not given), the “activity change, negative = cytotoxic” value is reported as 8.52% (inactive). In the case of `CC1(C)CC(=O)c2c(C(F)(F)F)nn(-c3ccc(C(N)=O)c(NC4CCC(OC(=O)CN)CC4)c3)c2C1` (stereo not given), the Potency is reported as 187 nM (active). For `CS(=O)(=O)N1CCN(Cc2cc3nc(-c4cccc5[nH]ncc45)nc(N4CCOCC4)c3s2)CC1`, the Potency was 1050 nM (active).

From PubChem BioAssay (NCATS)
Potency is the fitted concentration of half-maximal effect.
